Screening data as filed in PubChem.
p-CIP stab down – lowers stability of the mouse p/CIP coactivator protein | F442A p/CIP-EGFP cells, EGFP fluorescence, 16 h | decrease of EGFP signal, % at 10 µM | actives 0.01% (n = 290,000) | AID 1984;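 active = EGFP signal decrease of at least 30% at 10 µM or well 3 SD below plate mean, unless failing retest; inactive = the rest, including hits failing retest or dose response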
HTR5A ag – activates human HTR5A in OPRM1-OPRD1 agonist counter-screen; P47898; HTR5A agonist assay, luminescence, cell-based; activation, % at 9.3 µM; actives 0.61% (n = 340,000); in the data active = activation mostly above about 9.5%, no sharp cut-off; inactive = mostly below about 7.6%;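 also: 0% = cells with vehicle only and 100% = reference agonist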
OPRM1-OPRD1 ag – OPRM1-OPRD1 heterodimerization agonism | P35372+P41143 | cells, luminescence | activation, % at 9.3 µM | actives 0.3% (n = 340,000); in the data active = activation above about 18%;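 also: 0% = vehicle-treated cells and 100% = reference agonist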
OPRM1-OPRD1 inv – mu-delta opioid heterodimer inverse agonism; P35372+P41143; cell-based MOR-DOR heterodimer luminescence; inhibition, % at 9.3 µM; actives 0.21% (n = 340,000); in the data active = inhibition above about 22%, passing the limit was not always enough;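 also: 0% = cells with DMSO and 100% = wells without cells with DMSO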
HTR5A inv ctr – HTR5A inverse agonism, opioid heterodimer counter-screen | HTR5A cell line, luminescence | actives 0.083% (n = 340,000) | inhibition, % at 9.3 µM; in the data active = inhibition mostly above about 23%, no sharp cut-off; inactive = mostly below about 18%;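 also: 0% = cells with DMSO and 100% = no-cell wells with DMSO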
MIN6 prolif – MIN6 beta-cell proliferation induction. actives 0.29% (n = 330,000). MIN6 cells proliferation, ATPlite luminescence, 48 h; cells starved in 0.2% serum; 100% = growth in 10% serum. AID 2380. proliferation, % at 10 µM;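 active = compounds whose signal lies at least 3.5 SD above the mean of all wells on their plate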;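 also: 0% = DMSO-treated cells in low-serum medium and 100% = 10% serum control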
An asterisk follows results filed as active; i = inactive; · = no result given. An excerpt weighted towards active compounds, which were near 1.4% of everything screened.

SMILES | p-CIP stab down | HTR5A ag | OPRM1-OPRD1 ag | OPRM1-OPRD1 inv | HTR5A inv ctr | MIN6 prolif
CCN(CC)S(=O)(=O)c1ccc(N2CCCC2)c(NC(=O)C2=COCCO2)c1 | · | -1.4 | -0.8 | 4.0 | 3.8 | -3.7
Cc1sc(NC(=O)CSc2nnc(COc3ccccc3)n2C)c(C#N)c1C | -9.5 | 3.2 | 13.5 | -82.0 | -8.5 | -2.6
CCCCC(=O)Nc1sc2c(c1C(=O)OCC)CCC(C=O)=C2Cl | 0.1 | 12.3* | 0.9 | -5.2 | 3.8 | -5.8
CN(CCNC(=O)C1CCN(c2ncnc3c2nc2n3CCCCC2)CC1)Cc1ccccc1 | 4.7 | 11.1* | 0.1 | -0.7 | -17.3 | 4.8
COC(=O)c1c(-n2cnnn2)sc(C)c1C | -1.3 | 12.0* | -2.3 | 11.7 | -16.2 | 3.9
CN1CCN(S(=O)(=O)c2ccc(NC(=O)c3ccccc3F)cc2)CC1 | 2.4 | 8.6* | -0.5 | 2.3 | -29.1 | -2.5
COc1ccc(CN(C)C(=O)[C@H](Cc2ccccc2)NC(=O)c2ccco2)c(OC)c1 | · | 3.9 | -2.1 | 8.4 | -9.6 | -0.1
CNCCCCOc1ccccc1-c1ccccc1 | -19.2 | 9.9* | 0.0 | -0.2 | 11.0 | 0.0
CC(CCN1CCC(CN2C(=O)C(=O)NC[C@@H]2Cc2ccccc2)CC1)c1ccccc1 (stereo partly specified) | · | 0.1 | -0.4 | 1.8 | -0.5 | ·
C[C@H]1CN([C@@H](C)CO)C(=O)c2cccc(NC(=O)C3CC3)c2O[C@H]1CN(C)S(=O)(=O)c1ccccc1 | · | 0.7 | -2.7 | 14.9 | -1.8 | 0.2
CC(C)n1nc(C(=O)OCC(=O)c2c[nH]c3ccccc23)c2ccccc2c1=O | -0.8 | 10.5* | 3.0 | -17.1 | -32.3 | -2.4
COc1ccc(/C=C2\SC(=O)N(CCCC(=O)Nc3cc(Cl)ccc3C(=O)O)C2=O)cc1 | · | 1.4 | -1.9 | 9.1 | -5.5 | -3.9
COc1ccccc1Nc1nc(N)nc(CN2CCN(c3ccccc3)CC2)n1 | -1.7 | 1.8 | -2.0 | 9.8 | -4.8 | 5.1
N#CC(C#N)=C1C=CC=CN1/C(=C\c1ccco1)C(=O)c1ccc(Br)cc1 | -29.9 | -1.8 | -5.5 | 29.1* | -3.8 | ·
Cc1c(NS(=O)(=O)c2cccc(C(=O)OCC(=O)c3ccc(Cl)cc3)c2)c(=O)n(-c2ccccc2)n1C | · | -3.6 | -2.4 | 9.3 | 9.0 | ·
S=C1NC(c2ccccc2)=CC(c2ccccc2)N1 (stereo unspecified) | 5.3 | · | · | · | · | -4.6
Cc1cc(C(C)(C)C)cc(C)c1Cn1c2[n+](c3ccc(C(F)(F)F)cc31)CCCCC2 | -2.5 | 11.2* | -0.4 | 1.7 | -27.8 | -6.6
CC1=CC2C(C(O)CC3(C)C2CC(C)C32OCOC23COCO3)C2(C)C/C(=C\O)C(=O)C=C12 (stereo unspecified) | · | 31.3* | 25.6* | -112.1 | -120.0 | ·
COc1ccc(OCC(=O)Nc2cccc(OC)c2)cc1 | -25.1 | 5.2 | -2.9 | 14.5 | -20.1 | 1.0
CCCN(CC(=O)Nc1ccccc1C)C(=O)COc1c(C)cccc1C | · | -6.8 | 0.3 | -1.4 | 16.6 | -0.4
CC1CN(N=Cc2ccc([N+](=O)[O-])o2)C(=N)O1 (stereo unspecified) | · | 8.2* | 2.3 | -11.1 | -32.3 | ·
O=C(CN1C(=O)/C(=C2/SC(=S)N(CCS(=O)(=O)O)C2=O)c2ccccc21)Nc1cccc(Br)c1 | · | -2.9 | 4.7 | -22.7 | 11.3 | -0.7
CCN(CC)S(=O)(=O)c1ccc2[nH]c(=O)[nH]c2c1 | -18.6 | 9.5* | 1.6 | -8.9 | -13.4 | -2.3
Oc1cccc(Nc2c3ccccc3nc3ccccc23)c1 | -19.4 | 2.2 | -0.8 | 4.2 | -8.5 | -7.0
CCC(=O)N1CCc2cc(S(=O)(=O)NCCC(=O)NCc3ccccc3OC)ccc21 | 2.2 | 11.2* | -1.7 | 8.8 | -5.0 | -2.5
SMILES | p-CIP stab down | HTR5A ag | OPRM1-OPRD1 ag | OPRM1-OPRD1 inv | HTR5A inv ctr | MIN6 prolif
CCOC(=O)N1CCC(NC(=O)c2cccn3c(=O)c4cc(Br)ccc4nc23)CC1 | 40.1* | -4.4 | -0.8 | 4.4 | 8.3 | -2.8
N#CC(C#N)=C1C=CC=CN1/C(=C\c1ccco1)C(=O)c1ccccc1 | -3.0 | -3.9 | -6.9 | 35.5* | -8.2 | ·
CN(C)CCNC(=O)c1cc2c(s1)-c1ccc(Cl)cc1SC2 | 0.4 | 51.5* | 38.5* | -213.2 | -201.8 | -6.0
CCc1nc2oc3ccccc3c(=O)c2c(=O)n1-c1ccc(C)cc1 | 10.1 | · | · | · | · | 2.2
COc1ccccc1NC(=S)N(Cc1ccccc1)Cc1cccs1 | 8.1 | 9.3* | 0.4 | -2.3 | 11.5 | -2.6
Cc1ccc(S(C)=O)cc1-n1c(=O)n(Cc2ccccc2)c(=O)c2[nH]cnc21 (stereo unspecified) | 1.6 | -13.9 | -12.5 | 69.2* | 54.5* | -0.5
O=C1C=CC(=O)c2c(O)c(N3CCN(CCO)CC3)c(Cl)c(O)c21 | · | -2.9 | 21.2* | -109.1 | 11.3 | ·
O=C(COC(=O)c1ccncc1)Nc1ccccc1 | 2.2 | 11.8* | -0.5 | 2.5 | -4.4 | -1.9
O=S(=O)(c1ccc2c(c1)C(=NO)c1cc(S(=O)(=O)N3CCCCC3)ccc1-2)N1CCCCC1 | 60.3* | -1.1 | 8.2 | -47.8 | -18.0 | -6.0
Cc1cc(C)cc(OCC(=O)N2CCN(c3ncccn3)CC2)c1 | · | -4.1 | -3.1 | 15.7 | 15.8 | -0.3
CCOc1ccc2oc(C(=O)N(CCOC)c3c(N)n(CC(C)C)c(=O)[nH]c3=O)c(C)c2c1 | · | 2.9 | -1.7 | 6.6 | -22.4 | -2.3
N/C(=N\OC(=O)c1ccc(Cl)cc1)c1cccnc1 | -9.9 | 13.6* | 9.3 | -55.0 | -22.7 | -3.4
COc1ccc(C(=O)Nc2ccc(O)c3ccccc23)cc1OC | · | 6.3 | 4.8 | -24.1 | -13.2 | -4.2
COc1ccc2[nH]c3c(c2c1)CCNC3=O | · | -1.9 | -3.4 | 18.1 | -8.1 | 6.9
O=C(OC(c1ccccc1)c1nccc2ccccc12)c1ccccc1 (stereo unspecified) | · | 0.2 | -2.3 | 11.7 | -0.7 | ·
O=C(Nc1cc(Cl)ccc1N1CCOCC1)c1ccc(=O)[nH]c1 | · | 4.0 | -1.8 | 9.4 | -16.5 | -0.8
O=C(COc1ccccc1)N/N=C/c1ccc(O[C@@H]2O[C@H](CO)[C@@H](O)[C@H](O)[C@H]2O)cc1 | 8.3 | 12.9* | -2.1 | 10.7 | 3.9 | 0.0
Cc1c(C(=O)NC2CCCCC2)sc2ncnc(N3CCN(c4ccccc4)CC3)c12 | -11.0 | 11.3* | -2.0 | 10.4 | 14.1 | -2.9
Cc1nn(C(C)C(=O)NC(C)CCc2ccccc2)c(=O)c2cc3occc3n12 (stereo unspecified) | -5.6 | 4.8 | -1.5 | 7.6 | 9.9 | -1.5
Cc1cccc(NC(=O)CN2CCN(C(=O)c3cnn(Cc4ccccc4)c3)CC2)c1C | · | -1.4 | -0.1 | 0.3 | 3.5 | 0.3
O=C(NCc1ccccc1Cl)c1ccc[nH]1 | -0.5 | 12.7* | -1.3 | 6.5 | 0.6 | 0.2
CC(=O)Nc1ccc(S(=O)(=O)NC2(C(F)(F)F)NC(=O)N(C3CCCCC3)C2=O)cc1 (stereo unspecified) | -6.2 | 10.4* | 0.3 | -1.6 | 11.8 | -0.4
